# Source: PubChem BioAssay (National Center for Advancing Translational Sciences (NCATS))
# A selection: hits, their analogues and other compounds. The true share with any hit is near 1.6%.
# HTT aggregate: mutant huntingtin aggregation inhibition. Potency, µM (top dose mostly 46.1 µM), for inactives: top-dose activity change, negative = inhibition, actives largely listed as inhibitors. PC12 HttQ103-GFP aggregates, Acumen cytometry, 40 h. 1.1% of 220,000 active. AID 1688; note: potency is the fitted concentration of half-maximal effect; % is set by controls: 0 for no effect and ±100 for the full control effect; nearly all actives have a fitted effect of over 60% in size
#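 Huntingtin Q103 exon 1–GFP aggregates in induced PC12 cells (100 nM tebufenozide) were quantified by cytometry from lysates, with compounds dosed in titration.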
# Lamin A splicing: LMNA splicing modulation; HeLa LMNA splicing GFP/RFP minigene ratio, 48 h; Potency, µM (titrated, usually from 46.1 µM), inactives show at the highest dose ratio change, negative = inhibition, most hits filed as inhibitors; 0.01% of 200,000 active; AID 1487; active = well fitted inhibition curve with a large enough effect in the signal ratio, with a control signal flat, not every such curve was filed as active; inconclusive = small, poorly fitted or top-dose-only effect, or effect the other way, or a change in a side signal; the % refers to the signal ratio; note: potency is the fitted concentration of half-maximal effect; % is set by controls: 0 for no effect and ±100 for the full control effect
#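 S3 HeLa cells stably expressing lamin A-EGFP splicing minigene plus DsRed2, 600 cells/well, 48 h compound exposure at 37C. Laser-scanning cytometry; analysed as GFP (500-530 nm)/RFP (575-640 nm) total intensity ratio; 0.5% DMSO vehicle.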
# HTT cytoprotect: protects HTT-Q103 PC12 cells, measured by ATP. 0.14% of 230,000 active. AID 1471. Potency, µM (doses to about 56.4 µM), for inactives: cytoprotection (ATP increase), most hits filed as activators. PC12 HTT-Q103 induced, cytoprotection, ATP luminescence, 40 h; note: potency is the fitted concentration of half-maximal effect; % of control where 0% means no effect; nearly all actives have a fitted effect of over 45% in size
#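 Compounds were screened for protection of PC12 cells against cell death after tebufenozide induction (100 nM final) of mutant Huntingtin exon 1 (Q103) fused to GFP.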
# NPSR antagonist: neuropeptide S receptor (human) antagonism, cAMP; CHO-NPSR cells, cAMP TR-FRET, antagonist mode; Potency, µM (series often up to 38.3 µM), inactives show at the top dose activity change, negative = inhibition, actives largely listed as inhibitors; 1% of 220,000 active; AID 1461; note: potency is the fitted concentration of half-maximal effect; % is set by controls: 0 for no effect and ±100 for the full control effect; nearly all actives have a fitted effect of over 50% in size
# Target sequence (Q6W5P4 whole entry, looked up): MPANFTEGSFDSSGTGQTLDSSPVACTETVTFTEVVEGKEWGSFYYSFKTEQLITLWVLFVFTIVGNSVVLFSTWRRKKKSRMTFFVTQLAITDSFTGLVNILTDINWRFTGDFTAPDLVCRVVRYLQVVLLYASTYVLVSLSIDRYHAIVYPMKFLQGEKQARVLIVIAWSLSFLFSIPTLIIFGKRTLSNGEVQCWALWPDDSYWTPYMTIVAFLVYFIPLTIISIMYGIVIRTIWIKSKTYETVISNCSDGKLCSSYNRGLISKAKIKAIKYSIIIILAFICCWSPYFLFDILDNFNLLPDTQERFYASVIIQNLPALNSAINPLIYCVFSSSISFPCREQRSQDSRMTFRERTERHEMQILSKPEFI
# IMPase cell inh: IMPase inhibition in cells; CHO-M1 cells, IP1 accumulation, HTRF TR-FRET ratio; 120,000 tested, under 10 active; inhibition (IP1 accumulation), % at 46.1 µM; active = well fitted curve in the direction sought with a large enough effect in the signal ratio, not every such curve was filed as active; inconclusive = small, poorly fitted or top-dose-only effect, or a change in a side signal; inactive = no such curve, though single readings can be large or run the other way; the % refers to the signal ratio;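 note: cells stimulated with carbachol in lithium chloride buffer; plate controls were DMSO basal wells for no effect and reference inhibitor wells for full effect; higher means more IMPase inhibition seen as more IP1 and lower FRET ratio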
# Target sequence (P97697 whole entry, looked up): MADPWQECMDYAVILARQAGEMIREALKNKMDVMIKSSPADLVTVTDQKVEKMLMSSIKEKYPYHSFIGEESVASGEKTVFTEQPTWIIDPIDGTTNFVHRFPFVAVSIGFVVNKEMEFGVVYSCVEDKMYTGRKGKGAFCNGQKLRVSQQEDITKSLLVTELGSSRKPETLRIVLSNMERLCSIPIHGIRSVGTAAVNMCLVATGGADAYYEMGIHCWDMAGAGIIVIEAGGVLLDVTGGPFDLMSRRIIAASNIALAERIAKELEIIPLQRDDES
#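 Elevated IP1 in lysates lowers TR-FRET signal (665/620 ratio and 620 channel reported). Cells were CHO-M1, given carbachol (50 uM as added) plus 50mM LiCl, pH 7.4, 30 min, 37C; compounds titrated up to 46 uM; AC50 by Hill equation.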
# IMPase Li inh: membrane-permeable IMPase blocker, potentiated with lithium; CHO-M1 cells, IP1 TR-FRET (IP-One), carbachol + lithium; AID 1457; 0.35% of 210,000 active; Potency, µM (doses to about 59.4 µM), for the others: at the highest dose activity, negative = IMPase inhibition, actives largely listed as inhibitors;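 note: IP1 builds up when IMPase is blocked and the TR-FRET signal falls; potency is the fitted concentration of half-maximal effect; plate controls were basal vehicle for no effect and high inhibitor control for full effect; nearly all actives have a fitted effect of over 50% in size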
#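 CHO cells stably expressing M1 receptor (2000/well, cultured 16–30 h) treated 30 min at 37C with compound plus low lithium. Cytosolic IP1 by TR-FRET (665/620 ratio and 620 channel) after 10 min lysis; AC50 by Hill fit.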
# * marks the source's active call; other numbers are inactive results; ? = inconclusive; . = not tested or not shown; ! = a repeat was not active; [ ] = remark or other dose. Unless noted, calls come from the whole dose curve; as a rule, active = well fitted curve in the direction sought with a large enough effect; inconclusive = small, poorly fitted or top-dose-only effect, or another doubt; inactive = no such curve, though single readings can be large; an effect the other way counts as inactive or inconclusive.
SMILES,HTT aggregate,Lamin A splicing,HTT cytoprotect,NPSR antagonist,IMPase cell inh,IMPase Li inh
O=C(Nc1ccc(C(=O)N2CCOCC2)cc1)Nc1cccc(Cl)c1,11µM*,?,-25%[10 µM],-2%,.,1%
CC(CN(C)C)CN1c2ccccc2CCc2ccccc21 (stereo not given),0%[9.22 µM],?,1µM*!,1%[46.1 µM],.,27%
O=C(O)c1ccc(NC2=C(Cl)C(=O)c3ccccc3C2=O)cc1,?,.,-97%[10 µM],?,.,.
CC[n+]1c(/C=C(\C)SC)sc2ccccc21,-30%,-13%,-16%,-26%[46.1 µM],-1,25%[38.3 µM]
COc1ccc(OCc2cc(-c3ccc(Cl)cc3)no2)cc1,-20%,27%[46 µM],-2%[10 µM],-5%,.,9%
CCCCCCN1Cc2ccccc2C1,-11%,0%,3%,-8%[46.1 µM],4,3%[38.3 µM]
O=S(=O)(c1ccccc1)n1ccc2ccccc21,11µM*,?,6%,-15%[7.67 µM],17,7%[38.3 µM]
CCOC(=O)c1cnc(-n2nc(C)cc2C)nc1NC1CCCC1,21%[9.22 µM],.,-20%[10 µM],1.3µM*,.,.
COc1ccccc1CNN,-2%,.,-16%,-20%,.,-5%
CC(=O)c1oc2ccccc2c1NC(=O)CCCN1C(=O)c2ccccc2C1=O,4%,2%,-6%,-7%[46.1 µM],7,13µM*
Cc1ccc(-n2nnnc2SCn2nnc3ccccc3c2=O)c(C)c1,8.9µM*,?,-69%,?,23,5%[38.3 µM]
Cc1cccc(N(CC(=O)NCCc2ccccc2)S(=O)(=O)c2ccccc2)c1C,.,.,.,.,14,.
COc1cc2nc(N3CC=[N+](C(=O)c4ccco4)CC3)nc(N)c2cc1OC,.,.,-76%[1.9 µM],.,2,.
Cc1ccc(NC(=S)N(CCN(C)C)Cc2cc3cc(C)cc(C)c3[nH]c2=O)cc1,?,-12%,10%[10 µM],-41%,.,2%
Cc1[nH]c2ccccc2c1CCN(Cc1cccnc1)C(=S)Nc1ccc(F)cc1,-10%,?,-11%,7.9µM*,.,10%
FC(F)(F)c1nc2cc3nc4ccccc4[nH]c3cc2n1,26%[9.22 µM],.,14%[10 µM],13µM*,.,.
CC(C)(C)NC(=O)Nc1ccc(F)c(Cl)c1,13µM*,.,-26%,-16%,.,.
CC1CCc2nc(N)c(C#N)c(-c3cccnc3)c2C1 (stereo not given),2µM*,-12%,17%[10 µM],0%[46.1 µM],-4,6%
CCCCC#Cc1nc(N)c2ncn([C@@H]3O[C@@H](C(=O)NCC)[C@H](O)[C@@H]3O)c2n1,.,.,-16%[1.9 µM],.,-3,.
COC(=O)Cc1sc(-c2ccccn2)nc1-c1ccccc1,-5%,.,1µM*,-17%,.,13%
CC(C)N1C(=O)/C(=C/c2nc3ccccc3c(=O)n2-c2ccccc2)c2ccccc21,?,-17%,4%[10 µM],10µM*,6,11%
CCOC(=O)N1CCN(S(=O)(=O)c2ccc(C(=O)Nc3nnc(C)o3)cc2)CC1,?,0%,3.5µM*,2%,.,-11%
CCCCOC(=O)CNc1n[nH]c(=S)[nH]c1=O,-6%,22%,-6%,10µM*,?,4µM*
O=C(Oc1c(CN2CCOCC2)cc(Cl)c2cccnc12)c1ccc(F)cc1,1µM*,?,-98%[10 µM],5µM*,12,52%[38.3 µM]
Cc1ccc(C(=O)O/N=C\c2ccc(N3CCCCC3)c([N+](=O)[O-])c2)cc1,-15%,4%,-18%,-18%[46.1 µM],-1,-11%[38.3 µM]
SMILES,HTT aggregate,Lamin A splicing,HTT cytoprotect,NPSR antagonist,IMPase cell inh,IMPase Li inh
Cc1ccc(-c2nnc(Nc3cccc(Cl)c3)c3ccccc23)cc1S(=O)(=O)NCC1CCCO1 (stereo not given),.,.,.,.,4,.
COc1ccc(CN[C@H](C)C(=O)O)cc1,.,.,8%[10 µM],.,.,0%
CC(=O)OC[C@H]1O[C@@H](ON=C(C)C)[C@H](OC(C)=O)[C@@H](OC(C)=O)[C@H]1OC(C)=O,.,.,4%[10 µM],.,.,.
O=C(CN1CCCCCC1)NCc1ccccc1,7%,.,7%[10 µM],13%,.,5%
COc1ccc(NS(=O)(=O)c2ccc(NC(=S)NC(=O)/C=C/c3ccccc3)cc2)nn1,-11%,?,4%[10 µM],7.9µM*,-2,5%
Cc1nc2ccccn2c1-c1csc(NCc2ccco2)n1,5.6µM*,?,16%,-13%[46.1 µM],6,13%[38.3 µM]
CC1(C)Cc2c(c(-c3ccco3)[nH]c(=O)c2C#N)CS1,6%,-13%,4%[10 µM],-5%[46.1 µM],-9,1%[38.3 µM]
COc1ccc(-n2c(=S)[nH]c3c(oc4ccccc43)c2=O)cc1,13%,?,18%[10 µM],-46%,.,6.3µM*
Cc1cc(C)n2nc(SCC(=O)Nc3ccccc3)nc2n1,10%,-18%[46 µM],5%,17%,17,-4%
CCOC(=O)[C@@H](N)CS,10%,?,25%,.,.,.
COc1ccc2c(c1)[nH]c1c(N3CCN(Cc4ccc5c(c4)OCO5)CC3)ncnc12,8.9µM*,12%,-100%,13µM*,16,21%[38.3 µM]
CCC(C)Cn1c(C)nc2ccccc21 (stereo not given),20µM*,?,-31%,10%[46.1 µM],8,12%[38.3 µM]
O=c1c(-c2cc(F)cc(F)c2)nc2cncnc2n1C1CC1,.,6%,12%,.,.,2%
O=C(COC(=O)c1ccc2c(c1)C(=O)N(c1cccc3ncccc13)C2=O)c1ccc(Cl)cc1,-17%,-5%,25%[10 µM],0%,.,-2%
O=S(=O)(NCc1ccccn1)c1cccc2cccnc12,.,.,-7%,.,.,.
CCOC(=O)c1c(C)[nH]c(=S)c(C#N)c1-c1ccc(OC)cc1,6%,-1%,-29%,-18%[46.1 µM],?,5%[38.3 µM]
CCN(C)c1ccc(/C=N\n2nnnc2N)cc1,12%,?,-62%,-8%[46.1 µM],5,31%[38.3 µM]
O=[N+]([O-])c1ccc(/C=N/Nc2ncc(-c3ccccc3)cn2)cc1,11%[9.22 µM],?,18%[10 µM],-7%,.,7%
Cc1c(C(=O)Nc2ccc(OC(F)(F)F)cc2)sc2nc3n(c(=O)c12)CCC3,-16%,0%,-55%,-7%[46.1 µM],7,-12%[38.3 µM]
Cn1ncc(Oc2ccc([N+](=O)[O-])cc2)c(Cl)c1=O,7%[9.22 µM],.,-4%[10 µM],-4%,.,.
CCSc1ccc2cc(OC)ccc2[n+]1CC,8.9µM*,.,-50%,4%,.,8%
O=c1c(-c2cc(F)cc(F)c2)nc2cnc(N3CCOCC3)nc2n1C1CC1,.,.,-7%,.,.,8.9µM*
